# Reference: the supplement of paper PMC7724964
# T1: NR2C1 355-603 Hormone_recep (domain begin residue: 355, domain end residue: 603), P13056
# T1 chain: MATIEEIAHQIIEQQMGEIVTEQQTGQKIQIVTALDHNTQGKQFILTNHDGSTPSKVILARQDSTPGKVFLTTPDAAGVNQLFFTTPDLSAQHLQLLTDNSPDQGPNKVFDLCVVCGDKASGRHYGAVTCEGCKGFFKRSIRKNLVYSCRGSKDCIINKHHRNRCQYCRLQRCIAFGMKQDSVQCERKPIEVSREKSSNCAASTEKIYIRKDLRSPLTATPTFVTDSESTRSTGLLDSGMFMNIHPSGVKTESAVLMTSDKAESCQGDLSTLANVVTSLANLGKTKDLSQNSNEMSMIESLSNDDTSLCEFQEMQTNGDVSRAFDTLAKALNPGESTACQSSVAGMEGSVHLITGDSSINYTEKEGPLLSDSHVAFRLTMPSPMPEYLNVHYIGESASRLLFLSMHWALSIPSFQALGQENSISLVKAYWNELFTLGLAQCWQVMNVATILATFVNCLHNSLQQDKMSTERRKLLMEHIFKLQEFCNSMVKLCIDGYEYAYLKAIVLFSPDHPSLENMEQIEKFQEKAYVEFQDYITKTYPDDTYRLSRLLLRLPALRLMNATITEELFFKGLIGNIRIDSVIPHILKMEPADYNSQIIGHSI
# T2: NR1H4 256-474 Hormone_recep (domain begin residue: 256, domain end residue: 474), Q96RI1
# T2 chain: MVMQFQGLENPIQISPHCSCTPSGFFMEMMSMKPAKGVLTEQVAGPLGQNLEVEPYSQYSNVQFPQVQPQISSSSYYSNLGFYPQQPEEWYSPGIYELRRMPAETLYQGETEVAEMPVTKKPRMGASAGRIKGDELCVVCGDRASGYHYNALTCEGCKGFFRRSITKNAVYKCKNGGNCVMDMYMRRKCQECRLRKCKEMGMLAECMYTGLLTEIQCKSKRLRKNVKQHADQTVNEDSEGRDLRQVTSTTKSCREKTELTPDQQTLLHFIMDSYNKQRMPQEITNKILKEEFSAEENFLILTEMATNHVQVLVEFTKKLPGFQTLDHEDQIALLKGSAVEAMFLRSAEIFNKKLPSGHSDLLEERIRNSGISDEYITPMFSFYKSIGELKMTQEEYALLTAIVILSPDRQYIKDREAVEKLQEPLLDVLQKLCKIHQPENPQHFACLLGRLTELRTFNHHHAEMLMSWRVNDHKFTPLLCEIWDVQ
# T3: NR4A2 327-598 Hormone_recep (domain begin residue: 327, domain end residue: 598), P43354
# T3 chain: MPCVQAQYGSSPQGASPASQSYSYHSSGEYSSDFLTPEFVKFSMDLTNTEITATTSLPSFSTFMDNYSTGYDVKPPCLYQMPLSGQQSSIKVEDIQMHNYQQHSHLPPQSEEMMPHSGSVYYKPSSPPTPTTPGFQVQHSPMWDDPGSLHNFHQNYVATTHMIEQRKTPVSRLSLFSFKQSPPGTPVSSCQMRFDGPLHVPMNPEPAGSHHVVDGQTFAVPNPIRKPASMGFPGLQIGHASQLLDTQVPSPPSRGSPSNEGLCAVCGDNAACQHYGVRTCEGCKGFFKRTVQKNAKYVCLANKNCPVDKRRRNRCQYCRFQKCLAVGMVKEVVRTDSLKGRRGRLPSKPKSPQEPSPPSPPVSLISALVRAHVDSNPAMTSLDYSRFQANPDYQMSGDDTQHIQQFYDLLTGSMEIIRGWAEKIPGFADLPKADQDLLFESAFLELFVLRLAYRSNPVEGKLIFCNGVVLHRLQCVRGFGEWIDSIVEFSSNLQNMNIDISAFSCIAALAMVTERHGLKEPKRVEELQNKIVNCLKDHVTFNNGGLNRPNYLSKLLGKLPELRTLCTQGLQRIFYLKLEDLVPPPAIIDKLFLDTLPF
# T4: NR1H3 204-447 Hormone_recep (domain begin residue: 204, domain end residue: 447), Q13133
# T4 chain: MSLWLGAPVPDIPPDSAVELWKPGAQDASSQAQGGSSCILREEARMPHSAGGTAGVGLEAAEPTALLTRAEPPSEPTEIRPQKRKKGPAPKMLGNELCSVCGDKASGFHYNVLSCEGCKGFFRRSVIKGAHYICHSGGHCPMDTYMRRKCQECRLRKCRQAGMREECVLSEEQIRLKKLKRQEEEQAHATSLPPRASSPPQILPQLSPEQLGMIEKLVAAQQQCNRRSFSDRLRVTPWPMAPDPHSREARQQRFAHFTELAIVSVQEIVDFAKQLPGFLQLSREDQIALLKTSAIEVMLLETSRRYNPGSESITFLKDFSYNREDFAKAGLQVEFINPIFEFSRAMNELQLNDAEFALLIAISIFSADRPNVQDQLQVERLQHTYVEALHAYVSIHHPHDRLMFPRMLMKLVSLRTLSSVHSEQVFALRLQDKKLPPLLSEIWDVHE
# T5: NR4A3 356-626 Hormone_recep (domain begin residue: 356, domain end residue: 626), Q92570
# T5 chain: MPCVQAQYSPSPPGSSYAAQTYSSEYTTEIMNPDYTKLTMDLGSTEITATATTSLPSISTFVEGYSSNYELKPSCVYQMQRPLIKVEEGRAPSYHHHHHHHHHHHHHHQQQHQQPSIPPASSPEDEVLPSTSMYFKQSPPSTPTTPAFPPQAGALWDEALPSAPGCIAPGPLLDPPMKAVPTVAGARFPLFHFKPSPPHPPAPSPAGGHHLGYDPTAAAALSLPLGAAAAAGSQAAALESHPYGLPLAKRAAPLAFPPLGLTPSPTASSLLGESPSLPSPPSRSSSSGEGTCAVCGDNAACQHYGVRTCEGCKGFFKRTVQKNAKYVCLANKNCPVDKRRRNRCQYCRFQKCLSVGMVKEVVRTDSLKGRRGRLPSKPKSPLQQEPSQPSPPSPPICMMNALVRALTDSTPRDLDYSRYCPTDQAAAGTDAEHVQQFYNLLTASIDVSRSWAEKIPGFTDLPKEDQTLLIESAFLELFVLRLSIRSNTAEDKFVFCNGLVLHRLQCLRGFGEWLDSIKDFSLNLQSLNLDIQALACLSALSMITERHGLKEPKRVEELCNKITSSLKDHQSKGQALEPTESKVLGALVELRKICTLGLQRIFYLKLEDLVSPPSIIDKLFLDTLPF
# T6: NUP98 730-880 Nucleoporin2 (domain begin residue: 730, domain end residue: 880), P52948
# T6 chain: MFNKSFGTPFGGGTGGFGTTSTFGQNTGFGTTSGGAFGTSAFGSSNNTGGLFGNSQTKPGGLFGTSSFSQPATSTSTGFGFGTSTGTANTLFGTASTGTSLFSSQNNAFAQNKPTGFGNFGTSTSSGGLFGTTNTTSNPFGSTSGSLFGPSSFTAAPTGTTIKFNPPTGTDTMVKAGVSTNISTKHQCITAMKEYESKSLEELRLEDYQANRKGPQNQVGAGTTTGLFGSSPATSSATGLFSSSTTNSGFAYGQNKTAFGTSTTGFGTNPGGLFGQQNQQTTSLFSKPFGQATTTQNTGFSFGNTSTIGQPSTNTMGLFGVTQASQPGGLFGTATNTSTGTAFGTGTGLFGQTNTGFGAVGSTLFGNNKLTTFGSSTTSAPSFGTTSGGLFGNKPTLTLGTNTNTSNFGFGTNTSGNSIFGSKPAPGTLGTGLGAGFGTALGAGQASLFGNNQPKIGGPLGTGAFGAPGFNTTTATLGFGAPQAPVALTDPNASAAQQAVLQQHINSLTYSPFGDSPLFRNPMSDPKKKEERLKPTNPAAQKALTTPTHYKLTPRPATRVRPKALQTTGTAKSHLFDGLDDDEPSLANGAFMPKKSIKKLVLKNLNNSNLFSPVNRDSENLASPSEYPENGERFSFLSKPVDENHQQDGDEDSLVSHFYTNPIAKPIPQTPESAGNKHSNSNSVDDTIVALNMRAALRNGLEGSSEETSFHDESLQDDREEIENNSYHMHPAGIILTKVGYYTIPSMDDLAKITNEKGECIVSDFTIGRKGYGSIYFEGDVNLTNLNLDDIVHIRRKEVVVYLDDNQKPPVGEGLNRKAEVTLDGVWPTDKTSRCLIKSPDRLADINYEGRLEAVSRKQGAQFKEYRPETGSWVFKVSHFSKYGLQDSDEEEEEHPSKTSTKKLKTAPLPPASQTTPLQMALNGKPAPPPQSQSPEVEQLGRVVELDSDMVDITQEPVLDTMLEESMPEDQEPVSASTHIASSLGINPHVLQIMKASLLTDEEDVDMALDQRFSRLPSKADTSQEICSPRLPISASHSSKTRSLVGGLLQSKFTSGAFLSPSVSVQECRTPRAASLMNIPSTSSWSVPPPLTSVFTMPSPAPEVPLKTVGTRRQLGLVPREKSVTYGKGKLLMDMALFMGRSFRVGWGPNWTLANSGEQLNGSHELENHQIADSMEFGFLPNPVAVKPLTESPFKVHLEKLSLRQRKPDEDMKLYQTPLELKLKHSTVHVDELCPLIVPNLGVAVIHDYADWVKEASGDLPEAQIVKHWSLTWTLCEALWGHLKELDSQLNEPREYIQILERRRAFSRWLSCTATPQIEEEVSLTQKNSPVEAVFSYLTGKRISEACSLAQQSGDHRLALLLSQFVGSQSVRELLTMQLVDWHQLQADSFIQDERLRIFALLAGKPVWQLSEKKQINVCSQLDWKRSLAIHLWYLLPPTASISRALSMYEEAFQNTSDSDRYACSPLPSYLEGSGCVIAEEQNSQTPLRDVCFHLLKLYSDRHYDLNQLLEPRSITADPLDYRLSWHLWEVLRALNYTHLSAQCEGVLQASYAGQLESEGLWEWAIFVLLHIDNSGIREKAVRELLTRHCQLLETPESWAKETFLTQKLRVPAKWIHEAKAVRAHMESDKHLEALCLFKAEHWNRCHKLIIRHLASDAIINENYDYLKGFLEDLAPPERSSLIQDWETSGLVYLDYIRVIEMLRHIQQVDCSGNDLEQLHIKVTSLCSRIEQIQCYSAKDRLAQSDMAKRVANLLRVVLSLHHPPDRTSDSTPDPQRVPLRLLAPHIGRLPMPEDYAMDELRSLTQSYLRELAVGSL
# What was measured:
# Assay in all cases: phage ELISA signal ratio (GST-PRM binding over GST background); higher = stronger binding of peptide-phage to the PRM
# [1] = target: T1, NR2C1 355-603 Hormone_recep (domain …
# In short: (§1)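 Five rounds of selection were carried out against human peptide recognition domains fused to the C-terminus of glutathione S-transferase (GST) and expressed in 96-well plates. The M13 phage library presented randomized hexadecapeptides, cysteine-free and glycine-flanked, on the gene-8 major coat protein. For each value, the phage ELISA signal on the GST-domain fusion was divided by the signal on GST alone.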
# [2] = target: T2, NR1H4 256-474 Hormone_recep (domain …
# In short: as §1
# [3] = target: T3, NR4A2 327-598 Hormone_recep (domain …
# In short: as §1
# [4] = target: T4, NR1H3 204-447 Hormone_recep (domain …
# In short: as §1
# [5] = target: NR5A2 297-541 Hormone_recep (domain begin residue: 297, domain end residue: 541), O00482
# In short: as §1
# [6] = target: NR2E3 154-410 Hormone_recep (domain begin residue: 154, domain end residue: 410), Q9Y5X4
# In short: as §1
# [7] = target: T5, NR4A3 356-626 Hormone_recep (domain …
# In short: as §1
# [8] = target: T6, NUP98 730-880 Nucleoporin2 (domain …
# In short: as §1
# [9] = target: NR5A1 221-461 Hormone_recep (domain begin residue: 221, domain end residue: 461), Q13285
# In short: as §1
# Sequence of NR5A2 297-541 Hormone_recep (domain begin residue: 297, domain end residue: 541), O00482 (O00482 whole entry): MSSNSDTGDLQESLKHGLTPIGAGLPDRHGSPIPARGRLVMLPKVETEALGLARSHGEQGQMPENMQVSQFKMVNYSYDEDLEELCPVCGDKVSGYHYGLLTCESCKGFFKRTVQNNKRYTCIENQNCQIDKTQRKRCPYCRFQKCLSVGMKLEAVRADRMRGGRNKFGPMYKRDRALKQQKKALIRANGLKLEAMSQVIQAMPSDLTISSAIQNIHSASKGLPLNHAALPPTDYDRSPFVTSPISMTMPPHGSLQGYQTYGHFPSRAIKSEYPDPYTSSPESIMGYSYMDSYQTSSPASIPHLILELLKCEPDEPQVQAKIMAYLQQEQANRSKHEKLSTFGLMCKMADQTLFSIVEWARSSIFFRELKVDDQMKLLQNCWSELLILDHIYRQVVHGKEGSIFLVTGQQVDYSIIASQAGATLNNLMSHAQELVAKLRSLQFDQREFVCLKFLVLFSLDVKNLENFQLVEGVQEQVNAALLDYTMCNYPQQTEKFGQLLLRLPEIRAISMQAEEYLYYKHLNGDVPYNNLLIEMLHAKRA
# Sequence of NR5A1 221-461 Hormone_recep (domain begin residue: 221, domain end residue: 461), Q13285 (Q13285 whole entry): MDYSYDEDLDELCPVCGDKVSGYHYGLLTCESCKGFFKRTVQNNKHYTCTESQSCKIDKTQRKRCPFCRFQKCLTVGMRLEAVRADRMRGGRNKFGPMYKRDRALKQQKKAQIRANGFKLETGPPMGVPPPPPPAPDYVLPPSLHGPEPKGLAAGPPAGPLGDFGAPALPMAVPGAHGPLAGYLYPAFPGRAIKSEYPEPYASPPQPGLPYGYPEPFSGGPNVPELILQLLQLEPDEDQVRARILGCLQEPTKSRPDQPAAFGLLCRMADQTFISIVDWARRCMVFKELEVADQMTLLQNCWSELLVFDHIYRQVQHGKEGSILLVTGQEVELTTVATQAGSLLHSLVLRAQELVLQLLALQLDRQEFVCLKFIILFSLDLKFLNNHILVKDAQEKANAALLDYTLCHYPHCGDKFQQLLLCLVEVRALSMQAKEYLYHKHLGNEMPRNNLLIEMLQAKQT
# Sequence of NR2E3 154-410 Hormone_recep (domain begin residue: 154, domain end residue: 410), Q9Y5X4 (Q9Y5X4 whole entry): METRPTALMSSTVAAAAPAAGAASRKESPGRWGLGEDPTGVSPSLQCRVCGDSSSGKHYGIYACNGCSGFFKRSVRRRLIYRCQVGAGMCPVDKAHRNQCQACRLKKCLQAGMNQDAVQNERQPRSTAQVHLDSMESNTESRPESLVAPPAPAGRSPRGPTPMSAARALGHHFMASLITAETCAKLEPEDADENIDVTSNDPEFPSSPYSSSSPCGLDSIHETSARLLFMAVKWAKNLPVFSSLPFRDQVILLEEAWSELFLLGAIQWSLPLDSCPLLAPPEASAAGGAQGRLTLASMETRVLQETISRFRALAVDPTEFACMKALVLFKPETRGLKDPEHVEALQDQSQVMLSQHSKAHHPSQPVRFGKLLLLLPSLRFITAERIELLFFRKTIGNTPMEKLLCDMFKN
binder,measurement,setting,value
WGPFLSFQYAVDPTQE,phage ELISA signal ratio,[1],19.1
GDLEQHLMEWWTREVF,phage ELISA signal ratio,[2],12.3
LAFGEWLDKEIGLAYF,phage ELISA signal ratio,[2],14.3
TMSLWPSSWDIITLNS,phage ELISA signal ratio,[3],15
TQEMWDWVMMIEMTEF,phage ELISA signal ratio,[4],14
QEWQAWMLSMEEGEMM,phage ELISA signal ratio,[4],15.5
QQAQPRWWSMVLQHEW,phage ELISA signal ratio,[5],4.92
DEWWMFYPQPMYDLWH,phage ELISA signal ratio,[6],6.08
LNDSEQWFTWAYKYVD,phage ELISA signal ratio,[3],9.75
WQEWLDYTVESQYTLV,phage ELISA signal ratio,[2],7.27
LTMAQQFPYLWSALSN,phage ELISA signal ratio,[5],11.2
QTMQRQWLDILLSLEL,phage ELISA signal ratio,[3],20.2
AFKQLMFHVIGEEYSV,phage ELISA signal ratio,[3],30.5
MPDVPYQWVDLTEWFM,phage ELISA signal ratio,[1],15
PYTGIWFGEYLHNFIP,phage ELISA signal ratio,[1],9.25
QWSVEPWWHEMVIQGI,phage ELISA signal ratio,[3],24.1
GWSPWYEGRGVDWMTW,phage ELISA signal ratio,[3],5.78
NQWGPYWSFSFVPMDW,phage ELISA signal ratio,[1],8.51
EMLLDQQMWEWVQAMS,phage ELISA signal ratio,[4],26.9
QQEPWWWMDWDFQQAE,phage ELISA signal ratio,[7],4.47
DYPEVEWLTQQWDFWS,phage ELISA signal ratio,[4],17
AAPGSWDYSLLEFHYL,phage ELISA signal ratio,[1],3.03
TELPPLPYAWQDYAHW,phage ELISA signal ratio,[1],24.8
SHDMYEMIMWFFYQTE,phage ELISA signal ratio,[3],14.5
YPEIAWLQQMMQSDSR,phage ELISA signal ratio,[4],28.4
SPFDFWPLQSWWFKTM,phage ELISA signal ratio,[3],9.75
WFGWDAQMTEQEDELW,phage ELISA signal ratio,[8],5.91
PYHDSWFYWPGLTEGV,phage ELISA signal ratio,[9],5.49
WAEWDASQPDWVPEYQ,phage ELISA signal ratio,[8],4.87
